PubChem BioAssay
Calls of active or inactive are those of the source.

Experiments:
[1] = binders of probe aFSTL3 on microarray, primary screen, stem cell growth factor project, biochemical, small-molecule microarray, fluorescence 635/667 (AID 1064); conditions: higher = more signal;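 further: measures binding of the biotinylated anti-FSTL3 antibody to printed compounds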
[2] = binders from COS7 lysate, DM2A8 probe, primary screen, torsin A project, cell lysate, small-molecule microarray, fluorescence 635/667 (AID 1065); conditions: higher = more signal, COS7 lysate expressing mutant human TOR1A
[3] = binders of probe aFGF2 on microarray, primary screen, stem cell growth factor project, biochemical, small-molecule microarray, fluorescence 635/667 (AID 1067); conditions: higher = more signal;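 further: measures binding of biotinylated aFGF2 protein to printed compounds on slides; z-score merges feature fluorescence and signal-to-noise across triplicate slides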
[4] = binders of probe aFGF10 on microarray, primary screen, stem cell growth factor project, biochemical, small-molecule microarray, fluorescence 635/667 (AID 1071); conditions: higher = more signal;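 further: score merges 667 nm spot intensity and signal to noise from triplicate slides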
[5] = target: Neurogenic locus notch homolog protein 2 (Homo sapiens) (UniProt Q04721); assay: Notch2 binders on small-molecule microarrays, primary screen, biochemical, small-molecule microarray, 635 nm fluorescence, stem cell growth factors (AID 1073); conditions: Notch2 binding, higher = more signal
Neurogenic locus notch homolog protein 2 (Homo sapiens), sequence (Q04721 whole entry, looked up, canonical isoform): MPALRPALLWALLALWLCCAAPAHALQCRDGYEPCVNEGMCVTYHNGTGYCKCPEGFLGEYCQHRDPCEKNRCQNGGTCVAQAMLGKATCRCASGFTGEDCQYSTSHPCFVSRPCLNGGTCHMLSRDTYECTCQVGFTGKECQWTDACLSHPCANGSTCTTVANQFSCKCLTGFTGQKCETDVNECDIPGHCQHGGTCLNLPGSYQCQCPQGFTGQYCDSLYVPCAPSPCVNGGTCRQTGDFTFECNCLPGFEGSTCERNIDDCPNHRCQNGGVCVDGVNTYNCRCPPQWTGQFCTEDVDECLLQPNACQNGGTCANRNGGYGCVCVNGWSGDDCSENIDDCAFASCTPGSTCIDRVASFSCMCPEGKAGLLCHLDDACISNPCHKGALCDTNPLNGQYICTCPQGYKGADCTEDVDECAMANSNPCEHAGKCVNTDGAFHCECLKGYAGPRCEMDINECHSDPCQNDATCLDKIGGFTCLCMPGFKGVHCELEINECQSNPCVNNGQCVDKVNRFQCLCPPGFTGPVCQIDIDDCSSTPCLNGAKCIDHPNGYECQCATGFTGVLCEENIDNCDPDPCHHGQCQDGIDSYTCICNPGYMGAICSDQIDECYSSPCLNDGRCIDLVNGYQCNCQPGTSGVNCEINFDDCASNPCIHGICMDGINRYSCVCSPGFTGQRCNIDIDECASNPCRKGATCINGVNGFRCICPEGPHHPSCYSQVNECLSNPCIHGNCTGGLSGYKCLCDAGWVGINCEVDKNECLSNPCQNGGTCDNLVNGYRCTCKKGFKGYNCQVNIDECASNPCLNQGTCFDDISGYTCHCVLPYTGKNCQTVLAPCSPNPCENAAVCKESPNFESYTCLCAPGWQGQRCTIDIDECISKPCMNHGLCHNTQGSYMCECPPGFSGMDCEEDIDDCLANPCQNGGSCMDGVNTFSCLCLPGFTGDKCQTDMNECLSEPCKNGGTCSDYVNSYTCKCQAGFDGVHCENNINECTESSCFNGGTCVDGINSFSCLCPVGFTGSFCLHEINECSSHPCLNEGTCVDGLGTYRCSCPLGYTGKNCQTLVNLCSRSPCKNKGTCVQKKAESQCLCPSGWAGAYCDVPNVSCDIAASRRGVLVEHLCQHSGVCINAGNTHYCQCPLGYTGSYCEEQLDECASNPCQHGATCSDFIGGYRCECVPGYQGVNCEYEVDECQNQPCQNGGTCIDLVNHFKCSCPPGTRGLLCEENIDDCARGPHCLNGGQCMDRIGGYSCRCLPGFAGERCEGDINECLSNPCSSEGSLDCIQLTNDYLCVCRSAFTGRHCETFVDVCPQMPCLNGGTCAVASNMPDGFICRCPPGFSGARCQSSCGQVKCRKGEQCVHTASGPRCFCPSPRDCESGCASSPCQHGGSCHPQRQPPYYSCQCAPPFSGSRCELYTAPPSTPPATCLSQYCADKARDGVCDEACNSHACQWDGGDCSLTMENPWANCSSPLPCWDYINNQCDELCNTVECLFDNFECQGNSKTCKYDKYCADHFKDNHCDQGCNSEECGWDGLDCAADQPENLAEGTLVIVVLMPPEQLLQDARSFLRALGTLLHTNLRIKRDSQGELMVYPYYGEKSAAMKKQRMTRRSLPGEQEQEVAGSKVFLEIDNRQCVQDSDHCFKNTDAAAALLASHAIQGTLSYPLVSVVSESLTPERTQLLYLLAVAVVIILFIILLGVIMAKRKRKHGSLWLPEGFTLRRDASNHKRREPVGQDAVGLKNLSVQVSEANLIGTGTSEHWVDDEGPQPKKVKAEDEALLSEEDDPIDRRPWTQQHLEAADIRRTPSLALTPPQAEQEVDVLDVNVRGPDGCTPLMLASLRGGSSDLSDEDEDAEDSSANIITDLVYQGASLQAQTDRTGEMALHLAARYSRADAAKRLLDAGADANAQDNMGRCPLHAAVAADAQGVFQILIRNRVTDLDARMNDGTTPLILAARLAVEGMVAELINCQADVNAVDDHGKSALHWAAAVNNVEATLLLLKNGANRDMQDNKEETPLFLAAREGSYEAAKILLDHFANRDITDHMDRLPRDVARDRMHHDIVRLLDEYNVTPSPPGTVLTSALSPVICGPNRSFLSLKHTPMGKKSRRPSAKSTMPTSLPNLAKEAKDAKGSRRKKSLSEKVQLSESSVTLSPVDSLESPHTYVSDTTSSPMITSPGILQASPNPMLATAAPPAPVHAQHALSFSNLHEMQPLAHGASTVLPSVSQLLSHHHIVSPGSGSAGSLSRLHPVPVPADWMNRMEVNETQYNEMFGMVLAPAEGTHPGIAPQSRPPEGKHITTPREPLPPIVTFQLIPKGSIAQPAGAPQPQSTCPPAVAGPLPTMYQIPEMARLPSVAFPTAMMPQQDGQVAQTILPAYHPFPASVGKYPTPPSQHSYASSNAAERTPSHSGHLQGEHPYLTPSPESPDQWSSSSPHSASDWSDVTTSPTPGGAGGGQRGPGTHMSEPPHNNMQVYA

[6] = target: Pro-neuregulin-1, membrane-bound isoform (Homo sapiens) (UniProt Q02297); assay: NRG1 binders on small-molecule microarrays, primary screen, psychiatric disease protein project, biochemical, small-molecule microarray, fluorescence 635/667 (AID 1075); conditions: NRG1 binding, 635 nm fluorescence, higher = more signal;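 further: score combines 667 nm spot fluorescence with signal to noise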
Pro-neuregulin-1, membrane-bound isoform (Homo sapiens), sequence (Q02297 whole entry, looked up, the tested form may be a part, canonical isoform): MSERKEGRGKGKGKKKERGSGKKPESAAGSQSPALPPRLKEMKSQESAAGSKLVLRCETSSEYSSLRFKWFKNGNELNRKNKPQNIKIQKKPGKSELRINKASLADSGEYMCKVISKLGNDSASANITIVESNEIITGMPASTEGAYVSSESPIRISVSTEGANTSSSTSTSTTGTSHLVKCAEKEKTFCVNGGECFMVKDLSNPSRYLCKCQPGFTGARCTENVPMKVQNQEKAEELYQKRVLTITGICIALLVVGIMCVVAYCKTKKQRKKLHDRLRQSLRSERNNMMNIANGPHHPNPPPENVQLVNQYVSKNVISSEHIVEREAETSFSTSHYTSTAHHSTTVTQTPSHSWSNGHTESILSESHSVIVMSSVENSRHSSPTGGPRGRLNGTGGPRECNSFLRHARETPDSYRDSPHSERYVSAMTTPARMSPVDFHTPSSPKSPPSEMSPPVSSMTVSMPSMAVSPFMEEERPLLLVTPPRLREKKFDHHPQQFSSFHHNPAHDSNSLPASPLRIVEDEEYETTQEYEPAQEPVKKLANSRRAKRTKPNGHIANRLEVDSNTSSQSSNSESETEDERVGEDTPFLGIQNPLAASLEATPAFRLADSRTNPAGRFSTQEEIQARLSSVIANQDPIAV

[7] = test system: Neuregulin-1 EGF-like domain; assay: binders of neuregulin-1 EGF-like domain, primary screen, biochemical, small-molecule microarray, 635 nm fluorescence (AID 1081); conditions: small-molecule microarray binding, higher = more signal;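 further: binding of the protein to compounds printed on small-molecule microarray slides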
[8] = FRG1 promoter luciferase signal modulators, primary screen, FRG1 inhibition for FSHD, cell-based, C2C12 myotubes, firefly/Renilla luciferase, luminescence (AID 1084); conditions: higher = more signal, called active from +8 up or from −8 down
[9] = binders of probe aFST on microarray, primary screen, stem cell growth factor project, biochemical, small-molecule microarray, fluorescence 635/667 (AID 1086); conditions: higher = more signal;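 further: score merges 667 nm fluorescence with signal-to-noise of each printed compound spot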
[10] = binders of probe aHhip on microarray, primary screen, stem cell growth factor project, biochemical, small-molecule microarray, fluorescence 635/667 (AID 1087); conditions: higher = more signal;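 further: score merges spot fluorescence at 667nm with spot signal to noise ratio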

Structure (SMILES) | composite z-score [1] | composite z-score [2] | composite z-score [3] | composite z-score [4] | composite z-score [5] | composite z-score [6] | composite z-score [7] | z-score [8] | composite z-score [9] | composite z-score [10]
CN(C)CCCCCCNC(=O)[C@@H]1C[C@@H]2C(=O)N[C@@H](CCCCN)C(=O)N2[C@@H]1c1cccc(OCCO)c1 | 3.04 | 2.4 | 0.862 | 1.13 | 1.05 | 2.75 | 1.52 | 0.718 (inactive) | 3.58 | 1.72
COCCOC(=O)N1C(=O)[C@@]2(c3cc(C#CC4=CCCCC4)ccc31)[C@H](C(=O)Nc1nc3ccccc3s1)[C@H]1C(=O)O[C@H](c3ccccc3)[C@H](c3ccccc3)N1[C@@H]2c1ccc(OCCO)cc1 | -0.152 | 0.471 | -0.0009 | 0.427 | 1.12 | 0.342 | 0.899 | 2.19 (inactive) | 0.146 | -0.0994
C=C(CCCC)C(=O)CC[C@H](OC(=O)c1cccnc1)c1ccccc1OCCO | 0.453 | 0.657 | -0.0573 | 0.726 | -0.261 | -0.113 | 0.22 | 1.28 (inactive) | 0.0241 | 0.0505
COc1ccc([Si](C)(C)[C@H]2[C@H](CC(=O)N3Cc4ccccc4C[C@H]3CO)O[C@@]3(C(=O)N(Cc4ccc(N5CCC5=O)cc4)c4ccccc43)[C@@H]2C)cc1 | 0.061 | 0.859 | 0.0967 | 0.265 | 0.198 | 1.08 | 1.2 | -4.57 (inactive) | 0.983 | 0.115
Cc1ccc(C(C)CC(O)C2C=CC3C(=O)N(C)C(=O)C3N2NC(=O)OC(C)(C)C)o1 (stereo not given) | -0.112 | 0.6 | 0.239 | 0.687 | 0.868 | 1.67 | 0.883 | 0.385 (inactive) | 0.889 | -0.27
O=C1c2ccccc2[C@@]2(Cc3ccccc3N(CC(F)(F)F)C2=O)[C@H](c2ccc(CO)cc2)N1Cc1ccccc1Cl | -0.351 | -0.112 | -0.147 | -0.0091 | 0.0933 | -0.0415 | 0.222 | -0.163 (inactive) | -0.121 | -0.226
[N-]=[N+]=NCc1ccccc1[C@@H]1OC(c2ccc(OCCCO)cc2)=N[C@]1(CCS(=O)(=O)c1ccccc1)C(=O)NCCN1CCOCC1 | 0.21 | 0.631 | 0.269 | 0.918 | 1.65 | 1.99 | 1.31 | 1.97 (inactive) | 1.87 | 0.156
C=C(COC)/C(=C/C[C@@H](OC(C)=O)c1ccc(CO)o1)c1cnc2ccccc2c1 | -0.258 | 0.434 | 0.0472 | 1.11 | 1.65 | 1.02 | 1.04 | 0.527 (inactive) | 0.408 | 0.364
CC(C)C[C@@H]1NC(=O)[C@H]2C[C@@H](C(=O)NCCCCCCN(C)C)[C@@H](c3ccc(O)cc3)N2C1=O | -0.0795 | 1.44 | -0.0366 | 1.16 | 0.285 | 0.717 | 1.48 | 3.69 (inactive) | 0.0151 | 0.0274
CC(C)C[C@@H]1NC(=O)[C@H]2C[C@@H](C(=O)NCCCCCCN)[C@@H](c3ccc(O)cc3)N2C1=O | 0.839 | 0.252 | -0.0212 | -0.0652 | -0.277 | 0.612 | 1.1 | -0.811 (inactive) | 0.472 | 0.134
C=CCNC(=O)[C@H]1[C@@H]2C(=O)O[C@@H](c3ccccc3)[C@@H](c3ccccc3)N2[C@@H](c2ccccc2OCCO)[C@]12C(=O)Nc1ccc(C#CC3=CCCCC3)cc12 | -0.382 | 0.952 | -0.0534 | 0.88 | 1.04 | 0.666 | 1.09 | -2.87 (inactive) | 0.185 | 0.0695
COC(=O)[C@@]1(Cc2ccc(F)cc2)[C@H]2c3cc(C(=O)N(C)C)n(Cc4nc5ccccc5[nH]4)c3C[C@H]2CN1C(=O)c1ccccc1 | 0.258 | -1.35 | 0.349 | 0.841 | 1.66 | 2.13 | 1.13 | -0.169 (inactive) | 1.36 | -0.139
C=CC[C@]12N=C(c3ccc(OCCCO)cc3)O[C@H]1c1ccccc1N(Cc1ccccc1)C2=O | 1.67 | 0.473 | -0.0316 | -0.138 | 0.877 | 0.138 | 0.774 | -2.33 (inactive) | 0.625 | 0.0176
C=C/C=C/[C@H]1C(=C)CN([C@@H](Cc2ccccc2)C(=O)OC)[C@@H]1[C@H](O)Cc1ccccc1 | 0.042 | -0.951 | -0.203 | -0.189 | -1.06 | -0.824 | -0.5 | -0.164 (inactive) | -0.364 | -0.455
COc1ccc([Si](C)(C)[C@H]2[C@H](CC(=O)N3CCC[C@H]3CO)O[C@@]3(C(=O)N(Cc4cccc(N5C(=O)c6cccc7cccc5c67)c4)c4ccccc43)[C@@H]2C)cc1 | -0.354 | -0.0115 | 0.0686 | 0.483 | 0.818 | 1.77 | 0.981 | -4.24 (inactive) | 0.305 | 0.166
